Only some compounds are listed: those with a hit (about 1.9% of all), similar ones and a draw of the others.
NPSR antag – qHTS Assay for Antagonists of the Neuropeptide S Receptor: cAMP Signal Transduction | CHO-NPSR cells, cAMP TR-FRET, antagonist mode | Potency, µM (top dose mostly 38.3 µM), actives largely listed as inhibitors | 220,000 compounds, 1% hits | AID 1461, 2008; further: nearly all actives have a fitted effect of over 50% in size
Target sequence (Q6W5P4 whole entry, looked up): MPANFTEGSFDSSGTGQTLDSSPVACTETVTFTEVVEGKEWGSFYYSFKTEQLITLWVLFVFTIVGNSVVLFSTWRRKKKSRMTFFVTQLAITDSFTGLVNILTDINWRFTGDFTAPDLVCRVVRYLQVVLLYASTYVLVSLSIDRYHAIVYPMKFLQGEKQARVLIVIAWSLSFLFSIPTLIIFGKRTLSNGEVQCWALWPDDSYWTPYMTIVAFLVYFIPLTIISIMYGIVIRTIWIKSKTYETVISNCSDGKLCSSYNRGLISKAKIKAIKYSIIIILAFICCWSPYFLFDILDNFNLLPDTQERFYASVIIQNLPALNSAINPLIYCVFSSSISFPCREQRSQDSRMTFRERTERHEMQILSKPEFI
IL-2 act – qHTS of IL-2 Activators; IL-2 activation reporter assay, cell-based qHTS; stimulated with anti-CD3/CD4/CD28 beads; in transgenic mouse T cells; activation, % (series mostly up to about 46 µM); 360,000 compounds, 0.065% hits; in the data active means activation above about 50%; inconclusive means mostly about 30% to 49%
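Using fluorescent plate cytometry, EGFP and DsRed are detected in transgenic mouse T cells stimulated 18 h at 37 degrees C with antibody-coated beads after 60 min compound pretreatment.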
Giardia kill – Small Molecules that selectively kill Giardia lamblia: qHTS | Giardia lamblia trophozoite viability | activity change, % at 7.66 µM, hits read low | 340,000 compounds, 0.15% hits; in the data active means activity change below about -80%; inconclusive means between about -30% and that limit;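 further: parasites exposed to compound for two days anaerobically before the ATP read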
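Media and compound were dispensed first, then trophozoites at 100 cells/well; plates sat 48 hrs at 37 deg C without oxygen before ATP luminescence reagent was added and read after 15-30 min at room temperature.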
BRCA1 expr act – qHTS Assay to Identify Small Molecule Activators of BRCA1 Expression. MCF7-BRCA1-FFLuc reporter, luminescence, 48 h; response scale: scaled: vehicle 0%, 10 µM genistein 100%. Potency, µM (highest dose often 46.1 µM), usual class: activators. 380,000 compounds, 1.1% hits; further: nearly all actives have a fitted effect of over 80% in size
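Luminescence from a BRCA1-driven firefly luciferase in MCF7 cells was the read-out, taken 15 min after substrate addition following 48 h compound exposure at 37 °C. Data were normalized to a 10 microM genistein control and DMSO vehicle.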
RXFP1 agonist – qHTS Assay for Agonists of the Relaxin Receptor RXFP1 | Relaxin receptor 1 (Homo sapiens), Q9HBX9 | 370,000 compounds, 0.3% hits | HEK293T-RXFP1 cAMP TR-FRET, 30 min; response scale: percent of porcine relaxin response, buffer zero | AID 2676, 2010 | Potency, µM (titrated, usually from 57.5 µM), most hits filed as activators; further: nearly all actives have a fitted effect of over 60% in size
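Agonist response is measured as cAMP accumulation in an RXFP1-transfected HEK293T line under PDE4 inhibition. Values are scaled between buffer-only and 29 nM porcine relaxin, and EC50s come from standard Hill equation fits.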
RXFP1 antagonist – qHTS Assay for Antagonists of the Relaxin Receptor RXFP1. Relaxin receptor 1 (Homo sapiens), Q9HBX9. HEK293-RXFP1, relaxin-stimulated cAMP HTRF, 30 min; hits give low values. activity change, negative = inhibition, % at 57.5 µM. 350,000 compounds, 0.59% hits. AID 1259400, 2018;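 active means activity change of -60% or lower, but not beyond a set lower limit; inconclusive means change between -60% and -40%, or beyond the set limit; inactive means change above -40%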
Each line names hits and unclear results; the compound was inactive in the other large screens. Unless noted, the call rests on the fitted dose curve; in most records, active means well fitted curve in the direction sought with a large enough effect; inconclusive means small, poorly fitted or top-dose-only effect, or another doubt; inactive means no such curve, though single readings can be large; an effect the other way counts as inactive or inconclusive.

COc1ccccc1OCCOc1ccc(/C=C2/C(=N)N3OC(C)=CC3=NC2=O)cc1OC	none
CCCC(=O)Nc1ccc(NC(=O)c2cccc(OC)c2)cn1	none (no result: NPSR antag)
COc1ccc(C(=O)Nc2nc3ccc(OC)cc3s2)cc1	BRCA1 expr act 2.24µM (no result: NPSR antag)
N#Cc1c(Sc2ncc(C(F)(F)F)cc2Cl)nsc1C/C=N\OCc1ccccc1Br	NPSR antag 10µM
CN(C)c1ccc(/C=C2\C=Cc3ccccc32)cc1N	none (no result: NPSR antag, IL-2 act, Giardia kill, RXFP1 agonist, RXFP1 antagonist)
COc1ccc(Cl)cc1NC(=O)C(C)N1CCN(C/C=C/c2ccccc2)CC1 (stereo not given)	NPSR antag 10µM
CC(=O)Oc1ccc(C2(c3ccc(OC(C)=O)cc3)Oc3ccccc3NC2=O)cc1	none (no result: NPSR antag, IL-2 act, Giardia kill, BRCA1 expr act, RXFP1 agonist)
C=C1C=C(C)n2ncc(C(=O)N(CCc3ccccc3)Cc3ccccc3)c2N1	none (no result: NPSR antag, IL-2 act, Giardia kill, RXFP1 agonist, RXFP1 antagonist)
S=Cc1ccc(/C=C/c2ccnc3ccccc23)cc1	none (no result: NPSR antag, IL-2 act, Giardia kill, RXFP1 agonist, RXFP1 antagonist)
N#C/C(=C\c1ccc(N2CCCCC2)o1)C(=O)Nc1cccc(Br)c1	BRCA1 expr act 1µM
CCOC(=O)c1ccc(NC(=O)CSc2nc(C)cc(=O)[nH]2)cc1	none
C/C(=N\NC(=O)c1cc2c(s1)CCC(C)C2)c1ccc[nH]1 (stereo not given)	BRCA1 expr act 5µM (no result: NPSR antag)
O=C(Nc1nc2c(F)cccc2s1)c1ccc([N+](=O)[O-])o1	Giardia kill -97 (no result: NPSR antag)
Cc1cccc(NC(=S)NCCc2ccccc2)n1	none
CC(C)c1ccc(C2C3CSCC=C3C(C#N)=C(N)C2(C#N)C#N)cc1 (stereo not given)	NPSR antag 10µM (no result: IL-2 act, Giardia kill, BRCA1 expr act, RXFP1 antagonist)
COc1ccc(-c2coc3cc(O[C@@H]4O[C@H](CO)[C@@H](O)[C@H](O)[C@H]4O)ccc3c2=O)cc1	BRCA1 expr act 2.82µM (no result: NPSR antag, RXFP1 agonist, RXFP1 antagonist)
Cn1c(=NC(=O)CS(=O)(=O)c2ccccc2)sc2cc(F)ccc21	BRCA1 expr act 5µM (no result: NPSR antag, Giardia kill, RXFP1 agonist)
Cc1cc(C)cc(N=Cc2[nH]c3ccc(Br)c(Cl)c3c2O)c1	NPSR antag inconclusive, IL-2 act 54.5
Nc1ccc2c(c1)C=C/C2=C\c1ccccc1	BRCA1 expr act 4µM (no result: NPSR antag, IL-2 act, Giardia kill, RXFP1 agonist, RXFP1 antagonist)
CCOCCCNC(=O)c1ccc2c(c1)ncn2C1CCCC1	BRCA1 expr act inconclusive
CCOC(=O)C1=C(C)N(c2ccc(C)c(C)c2)C(=O)/C1=C\c1ccco1	NPSR antag inconclusive
Cc1ccn2c(=O)c(C(=O)NCCN3CCOCC3)c(O)nc2c1	none (no result: NPSR antag)
O=C(c1cccc(Cl)c1)N1c2ncnn2C2(CCCCC2)[C@@H]2CCCC[C@@H]21	RXFP1 antagonist -61 (no result: NPSR antag, IL-2 act, Giardia kill, BRCA1 expr act)
COc1ccc(C2/C=C\CN(Cc3ccccc3)C(C)C(=O)N2Cc2ccc(F)cc2)cc1 (stereo not given)	none (no result: NPSR antag, IL-2 act, BRCA1 expr act, RXFP1 agonist, RXFP1 antagonist)
COc1ccc2c(c1)C(=O)CC2	none (no result: NPSR antag, IL-2 act, Giardia kill, RXFP1 agonist, RXFP1 antagonist)
Cc1ccc(S(=O)(=O)N2CCN(c3nc(-n4c(=O)[nH]c5ccccc54)nc4ccccc34)CC2)cc1	none (no result: NPSR antag, IL-2 act, Giardia kill, RXFP1 agonist, RXFP1 antagonist)
COc1ccccc1NC(=O)Cn1c(=O)c(CNc2ccccc2)cc2cc(OC)c(OC)cc21	RXFP1 agonist inconclusive (no result: NPSR antag, IL-2 act, Giardia kill, BRCA1 expr act)
CN(C)CCCNc1ncnc2sc(-c3ccccc3)cc12	none
CCCCCc1ccc(-c2cn(Cc3ccc(C)cc3)nn2)cc1	none (no result: NPSR antag, RXFP1 antagonist)
Cc1ccc(/C=C/C(=O)Nc2ccncc2)o1	none
CC(=O)Nc1cccc(OCc2ccc([N+](=O)[O-])cc2)c1	BRCA1 expr act 11µM (no result: NPSR antag, Giardia kill, RXFP1 agonist)
Cc1ccc(C(=O)c2c(C)oc3c2C(=O)C(=O)c2ccccc2-3)cc1	none
O=C(NCCN1CCOCC1)c1c(O)nc2ccccn2c1=O	RXFP1 antagonist -91 (no result: NPSR antag)
CCCn1c(SCC(=O)Nc2ccc(NC(C)=O)cc2)nc2c1c(=O)n(C)c(=O)n2C	RXFP1 agonist inconclusive (no result: NPSR antag)
CC(=O)Nc1cccc(NC(=O)c2ccc(COc3ccccc3)cc2)c1	BRCA1 expr act 2.2µM (no result: NPSR antag)
COc1ccccc1OCc1cc(C(=O)N2CCN(C)C(c3ccccc3)C2)no1 (stereo not given)	BRCA1 expr act 10µM (no result: NPSR antag)
CCOP1(=O)OCC2OC(n3cnc4c(N)ncnc43)C(O)C2O1 (stereo not given)	RXFP1 agonist 10µM
Cn1cc(-c2ccc(C(=O)Nc3cccc(Oc4ccccc4)c3)c3occc23)cn1	BRCA1 expr act 11µM (no result: NPSR antag, Giardia kill, RXFP1 agonist, RXFP1 antagonist)
COc1cc(Cl)ccc1OCc1cc(C(=O)N2CCN(C)CC2)no1	none (no result: NPSR antag)
COc1ccc(C(=O)COC(=O)c2cccs2)cc1	BRCA1 expr act 13µM (no result: NPSR antag, RXFP1 agonist)
Cc1cccc(N=Nc2c(C)c(C#N)c(O)[nH]c2=O)c1	Giardia kill -96.8
O=C1C(c2ccc(F)cc2)N(CCc2ccccc2)C(=O)CN1C1CCCCCC1 (stereo not given)	none (no result: NPSR antag, IL-2 act, Giardia kill, BRCA1 expr act)
CC1=CC2=NC(=O)/C(=C\c3cccn3CCOc3ccccc3C)C(=N)N2O1	NPSR antag 10µM
COc1ccc(-c2cn(Cc3ccc(C)cc3)nn2)cc1	BRCA1 expr act 8.9µM (no result: NPSR antag, RXFP1 antagonist)
O=CNc1ccc(/C=C/c2ccnc3ccccc23)cc1	none (no result: NPSR antag, IL-2 act, Giardia kill, RXFP1 agonist, RXFP1 antagonist)
CN(C)c1ccc(N=C/C=C2\N(C)c3ccccc3C2(C)C)cc1	NPSR antag inconclusive
COc1ccc(Cc2c(-c3ccc(F)cc3)nc3ccc(Br)cn23)c(C)c1	BRCA1 expr act 8.91µM (no result: NPSR antag, Giardia kill, RXFP1 agonist, RXFP1 antagonist)
O=S(=O)(c1ccc(F)cc1)N1CCN(c2nc(-c3cccc(Br)c3)nc3ccccc23)CC1	none (no result: NPSR antag, IL-2 act, RXFP1 agonist, RXFP1 antagonist)
Cc1cc2nc(-c3ccc(SCc4ccc(C(=O)O)cc4)nc3)[nH]c2cc1C	BRCA1 expr act 11µM, RXFP1 antagonist -98
CN(C)c1ccc(/C=C/c2ccc3c4ccccc4ccc3[n+]2-c2ccccc2)cc1	NPSR antag 10µM, RXFP1 antagonist inconclusive
